This is part of a sample that, as a whole, favours compounds with a hit. Of some 79,000 tested, about 15% had one in any assay. Cut-off read from the data, not from the text of the source: active = growth inhibition above about 70%; inactive = the rest.
Columns and labels:
[1] = NCI Yeast Anticancer Drug Screen. Data for the rad52 strain (AID 147);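 note: 0% = growth of vehicle-treated control cultures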; settings: S. cerevisiae rad52 mutant growth inhibition, active compounds read high
How it was run: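 Yeast strain carrying a DNA damage repair alteration was exposed to test compounds. Growth inhibition was measured relative to vehicle-treated controls.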

[2] = NCI Yeast Anticancer Drug Screen. Data for the wt1 strain (AID 149);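 note: 0% = growth of vehicle-treated wt1 cultures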; settings: S. cerevisiae wt1 strain (SPY 50644) growth inhibition, active compounds read high
How it was run: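 Each compound is tested on wt1 yeast and the loss of growth versus vehicle gives the inhibition value.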

[3] = NCI Yeast Anticancer Drug Screen. Data for the rad50EPP+ strain (AID 151);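 note: 0% = growth of vehicle-treated control cultures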; settings: S. cerevisiae rad50 mutant strain, active compounds read high
How it was run: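 Yeast strain carrying rad50 alteration (rad50EPP+) exposed to compounds; growth inhibition measured relative to vehicle-treated controls.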

[4] = NCI Yeast Anticancer Drug Screen. Data for the rad50 strain (AID 155);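 note: 0% = growth of vehicle-only cultures of the same strain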; settings: S. cerevisiae rad50 strain growth inhibition, active compounds read high
How it was run: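 Vehicle-treated cultures provide the reference for the growth inhibition reported for compound-exposed, repair-deficient yeast.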

[5] = NCI Yeast Anticancer Drug Screen. Data for the mec2-1 strain (AID 157); settings: S. cerevisiae mec2-1 strain, active compounds read high
How it was run: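 mec2-1 yeast strain, carrying an alteration in DNA damage repair or cell cycle control, was exposed to compounds; growth inhibition was measured relative to vehicle-treated controls.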

[6] = NCI Yeast Anticancer Drug Screen. Data for the rad14 strain (AID 159);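 note: 0% = growth of vehicle-treated control cultures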; settings: S. cerevisiae rad14 strain growth inhibition, active compounds read high
How it was run: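 Inhibition of growth is reported for a repair-deficient yeast mutant following compound treatment, calculated relative to cultures that received vehicle.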

[7] = NCI Yeast Anticancer Drug Screen. Data for the sgs1 mgt1 strain (AID 161);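 note: 0% = growth of cultures given vehicle only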; settings: S. cerevisiae sgs1 mgt1 strain, active compounds read high
How it was run: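 Compounds are added to genetically altered yeast, and growth is compared with cultures given vehicle alone to give percent inhibition.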

[8] = NCI Yeast Anticancer Drug Screen. Data for the CLN2oe strain (AID 163);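 note: 0% = growth of vehicle-only control cultures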; settings: S. cerevisiae CLN2oe strain, active compounds read high
How it was run: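 Yeast cells carrying a defined cell-cycle control alteration were exposed to test compounds. Growth inhibition was scored against vehicle-treated control cultures.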

[9] = NCI Yeast Anticancer Drug Screen. Data for the cln2 rad14 strain (AID 165);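 note: 0% = growth equal to vehicle treated cultures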; settings: S. cerevisiae cln2 rad14 strain, active compounds read high
How it was run: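 Yeast carrying cln2 and rad14 alterations (cell cycle control and DNA damage repair) were exposed to compounds. Growth inhibition was measured against vehicle-treated controls.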

[10] = NCI Yeast Anticancer Drug Screen. Data for the bub3 strain (AID 167); settings: S. cerevisiae bub3 mutant strain, active compounds read high
How it was run: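 Mutant yeast screening strain plus compound; vehicle-treated cultures serve as the 0% inhibition reference.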

[11] = NCI Yeast Anticancer Drug Screen. Data for the wt2 strain (AID 169); settings: S. cerevisiae wt2 strain growth inhibition, active compounds read high
How it was run: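 Yeast cells were exposed to test compounds, and growth inhibition was measured relative to vehicle-treated controls.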

[12] = NCI Yeast Anticancer Drug Screen. Data for the mlh1 strain (AID 171);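 note: 0% = growth of vehicle-treated control cultures of the same strain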; settings: S. cerevisiae mlh1 strain growth inhibition, active compounds read high
How it was run: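 Yeast carrying a defined genetic alteration in DNA damage repair or cell cycle control were exposed to test compounds. Growth inhibition was measured relative to vehicle-treated controls.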

[13] = NCI Yeast Anticancer Drug Screen. Data for the sgs1 strain (AID 173);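 note: 0% = growth of vehicle-only control cultures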; settings: S. cerevisiae sgs1 mutant, active compounds read high
How it was run: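 Yeast mutant strains carrying defined defects in DNA damage repair or cell cycle control were exposed to test compounds. Growth inhibition was scored against vehicle-treated controls.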

[14] = NCI Yeast Anticancer Drug Screen. Data for the mlh1 rad18 strain (AID 175); settings: S. cerevisiae mlh1 rad18 strain growth inhibition, active compounds read high
How it was run: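 Growth inhibition of the yeast strain was measured after compound exposure and expressed relative to vehicle-treated controls. The strain carries defined defects in DNA damage repair.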

[15] = NCI Yeast Anticancer Drug Screen. Data for the rad18 strain (AID 177); settings: S. cerevisiae rad18 mutant growth inhibition, active compounds read high
How it was run: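 Yeast carrying a defined DNA damage repair alteration were exposed to compounds. Growth inhibition was expressed relative to vehicle-treated controls.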

[16] = at 5.0 µM (retest, dose inferred, filed as 0.5)
[17] = at 50.0 µM (retest, dose inferred, filed as 5.0)

Measured: growth inhibition

Nc1nc2c(c(=O)[nH]1)NC(CCNc1ccc(C(=O)O)cc1)CN2 (stereo not drawn)
inactive: [1]; at 1.2 µM -2% | [1]; at 3.7 µM 1% | [1]; at 11.0 µM -5% | [1]; at 33.0 µM 2% | [1]; at 100.0 µM -5% | [2]; at 1.2 µM 1% | [2]; at 3.7 µM 1% | [2]; at 11.0 µM 2% | [2]; at 33.0 µM 1% | [2]; at 100.0 µM -1% | [3]; at 1.2 µM -3% | [3]; at 3.7 µM -4% | [3]; at 11.0 µM -3% | [3]; at 33.0 µM -2% | [3]; at 100.0 µM -5% | [4]; at 1.2 µM -3% | [4]; at 3.7 µM 2% | [4]; [16] 14% | [4]; at 11.0 µM -5% | [4]; at 33.0 µM -4% | [4]; [17] 12% | [4]; at 50.0 µM -12.1% | [4]; at 100.0 µM -1% | [5]; at 1.2 µM -1% | [5]; at 3.7 µM 2% | [5]; [16] 7% | [5]; at 11.0 µM 4% | [5]; at 33.0 µM 2% | [5]; [17] 18% | [5]; at 50.0 µM -35.5% | [5]; at 100.0 µM -13% | [6]; at 1.2 µM 0% | [6]; at 3.7 µM -6% | [6]; at 11.0 µM 2% | [6]; at 33.0 µM 3% | [6]; at 100.0 µM 6% | [7]; [16] 11% | [7]; [17] -2% | [7]; at 50.0 µM -0.75% | [8]; at 1.2 µM -2% | [8]; at 3.7 µM -3% | [8]; at 11.0 µM -3% | [8]; at 33.0 µM 1% | [8]; at 100.0 µM 2% | [9]; [16] 31% | [9]; [17] 39% | [9]; at 50.0 µM 2.45% | [10]; at 1.2 µM 2% | [10]; at 3.7 µM 2% | [10]; [16] -13% | [10]; at 11.0 µM 0% | [10]; at 33.0 µM -1% | [10]; [17] 6% | [10]; at 50.0 µM 6.15% | [10]; at 100.0 µM 24% | [11]; at 1.2 µM 0% | [11]; at 3.7 µM 2% | [11]; at 11.0 µM 1% | [11]; at 33.0 µM 0% | [11]; at 100.0 µM 3% | [12]; at 1.2 µM 0% | [12]; at 3.7 µM -1% | [12]; at 11.0 µM 0% | [12]; at 33.0 µM 0% | [12]; at 100.0 µM 15% | [13]; at 1.2 µM -2% | [13]; at 3.7 µM -3% | [13]; at 11.0 µM -4% | [13]; at 33.0 µM -6% | [13]; at 100.0 µM -3% | [14]; [16] 8% | [14]; [17] 28% | [14]; at 50.0 µM 4.25% | [15]; at 1.2 µM -3% | [15]; at 3.7 µM -5% | [15]; at 11.0 µM -10% | [15]; at 33.0 µM -22% | [15]; at 100.0 µM -29%

— PubChem BioAssay (NCI)
